In article PMC10668032, “Altered binding affinity of SIX1-Q177R correlates with enhanced WNT5A and WNT pathway effector expression in Wilms tumor”:
Over roughly 33,000 sequences, “e-score” has its median near -0.05; the highest 2% begin near 0.38. The list comes from a sample in which the highest values are over-represented; it also holds similar and randomly drawn sequences.

target: T1, SIX1-Q177R homeodomain (human, UniProt Q15475 108-198, Q177R); assay: universal protein binding microarray; Universal all-10-mer PBM (8x60K, AMADID 030236), 300 nM GST-tagged protein, Alexa Fluor 488 anti-GST; buffer, salt, pH and temperature not stated (as in Berger); high values mean tight binding; conditions: protein: ivt; tags: N-terminal GST; dsDNA, one strand shown
T1 sequence: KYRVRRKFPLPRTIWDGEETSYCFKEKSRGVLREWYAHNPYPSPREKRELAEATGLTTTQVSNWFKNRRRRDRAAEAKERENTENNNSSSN
Procedure, shortened: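 Binding was expressed as 8-mer E-scores calculated with the Universal PBM Analysis Suite. The GST-tagged homeodomains, made by in vitro transcription/translation, were applied in duplicate at 300 nM final concentration to universal 'all 10-mer' protein binding microarrays (8×60K format).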

Sequence | binding signal
ACTGTGTG | 0.177 ± 0.0389 E-score
AAAAGGTG | 0.195 ± 0.0717 E-score
AGGATCCC | 0.155 ± 0.0155 E-score
GGTGTGCA | 0.391 ± 0.0295 E-score
CGAACACA | 0.215 ± 0.0469 E-score
ACACATAG | 0.155 ± 0.0872 E-score
CCGCGAAA | 0.167 ± 0.0237 E-score
CCCTACTC | 0.19 ± 0.0302 E-score
GGGTTACA | 0.242 ± 0.0177 E-score
CACTACAA | 0.236 ± 0.0147 E-score
ACACCAAA | 0.4659 ± 0.00317 E-score
AACCGGGT | 0.218 ± 0.0414 E-score
ACACACCA | 0.415 ± 0.0235 E-score
GGAGTTAA | 0.266 ± 0.0274 E-score
GTGCGCAC | 0.175 ± 0.0735 E-score
ACTGGGCG | 0.192 ± 0.0152 E-score
CACCTCCC | 0.256 ± 0.00611 E-score
CACCCAAG | 0.366 ± 0.00569 E-score
ACACTAGT | 0.389 ± 0.00685 E-score
CACTCCTC | 0.201 ± 0.00344 E-score
ATGTGTCG | 0.188 ± 0.0615 E-score
AAGTGTCA | 0.418 ± 0.0194 E-score
CGAGTACG | 0.19 ± 0.0193 E-score
ACACGGCT | 0.3983 ± 0.00124 E-score
ACTCCCCT | 0.249 ± 0.0205 E-score

Sequence | binding signal
CACCTCCG | 0.344 ± 0.00638 E-score
CCGAACCG | 0.175 ± 0.0143 E-score
CGACTAAC | 0.192 ± 0.0385 E-score
GTCGGATA | 0.292 ± 0.00296 E-score
ATCCGACA | 0.238 ± 0.04 E-score
GGGTCAAC | 0.223 ± 0.0249 E-score
ACCGGGGG | 0.238 ± 0.00986 E-score
ATGCGACA | 0.198 ± 0.03 E-score
TAGTGTAA | 0.408 ± 0.0318 E-score
TACTCCCA | 0.16 ± 0.038 E-score
CAGAACAC | 0.3812 ± 0.000905 E-score
GTGTGAAA | 0.356 ± 0.00667 E-score
GTACACGA | 0.4189 ± 0.00327 E-score
ATACACCC | 0.46 ± 0.00688 E-score
CACTAGCA | 0.163 ± 0.00431 E-score
GGATCATA | 0.184 ± 0.0113 E-score
CGATACAC | 0.402 ± 0.0188 E-score
ACCTCGTG | 0.208 ± 0.00536 E-score
AGGGTGCA | 0.265 ± 0.0337 E-score
CGTGTGTC | 0.289 ± 0.0336 E-score
GCGGATAA | 0.162 ± 0.0348 E-score
ATAAACCC | 0.16 ± 0.0287 E-score
ACTCCAGG | 0.228 ± 0.00384 E-score
AGTGTAGG | 0.411 ± 0.00742 E-score
ACCCAAGA | 0.163 ± 0.00205 E-score

Sequence | binding signal
ACACCCGA | 0.457 ± 0.00947 E-score
ACACGGCC | 0.3824 ± 0.0024 E-score
ACCCGTCT | 0.178 ± 0.0209 E-score
GAGCACAC | 0.262 ± 0.0319 E-score
CACCACGA | 0.28 ± 0.0196 E-score
GACACGAC | 0.436 ± 0.00629 E-score
ATACCGCG | 0.238 ± 0.0151 E-score
CGCGATAC | 0.254 ± 0.0107 E-score
AGCGCGGG | 0.2629 ± 0.0007 E-score
ACCCGGGG | 0.297 ± 0.0213 E-score
GTATCGGA | 0.2544 ± 0.00158 E-score
ACCGCGTG | 0.246 ± 0.00416 E-score
ATGACCCC | 0.318 ± 0.0237 E-score
AAACGGTG | 0.308 ± 0.011 E-score
CCGGATAC | 0.262 ± 0.00585 E-score
CGATACCA | 0.321 ± 0.00519 E-score
AACAAGGG | 0.177 ± 0.0185 E-score
ACCGACCC | 0.192 ± 0.0372 E-score
CCCTACCC | 0.185 ± 0.00683 E-score
CACTTCAC | 0.154 ± 0.0408 E-score
CACGTGGA | 0.243 E-score
AAGCGTGT | 0.378 ± 0.00665 E-score
GATACCCC | 0.419 ± 0.00493 E-score
GATACCGC | 0.293 ± 0.00845 E-score
ATGTACCC | 0.19 ± 0.00303 E-score

Sequence | binding signal
ACGTACCC | 0.202 ± 0.00673 E-score
AATGGTAT | 0.227 ± 0.00525 E-score
CATCCGGG | 0.156 ± 0.00322 E-score
ATAGTGTC | 0.3846 ± 0.00175 E-score
CGTGTTCA | 0.4087 ± 0.0026 E-score
GACACTCA | 0.422 ± 0.00429 E-score
GTGTAAGA | 0.411 ± 0.0296 E-score
AAACCCCG | 0.231 ± 0.0422 E-score
CAGTGCAC | 0.183 ± 0.0019 E-score
ATGTGTAA | 0.225 ± 0.00674 E-score
AGGGAGTA | 0.178 ± 0.0384 E-score
ACACACTA | 0.267 ± 0.012 E-score
GGTATCGA | 0.2937 ± 0.0007 E-score
GATACTCA | 0.16 ± 0.00991 E-score
GGCGTGTA | 0.4378 ± 0.00204 E-score
GAGTCACA | 0.26 E-score
ACACGCAG | 0.391 ± 0.00589 E-score
CCCCCGCC | 0.228 ± 0.0364 E-score
CCACTGGA | 0.206 ± 0.0185 E-score
ATTAGGTG | 0.296 ± 0.00518 E-score
ACGCCACG | 0.171 ± 0.0126 E-score
CACCGCTC | 0.27 ± 0.013 E-score
ACACGCCA | 0.381 ± 0.0176 E-score
AAGGTATC | 0.251 ± 0.0701 E-score
GGGTTTTA | 0.163 ± 0.0227 E-score

Sequence | binding signal
CAGTGTCG | 0.444 ± 0.0154 E-score
CACCCTGG | 0.315 ± 0.016 E-score
ACACTGGA | 0.3915 ± 0.0011 E-score
CGATACCG | 0.233 ± 0.0113 E-score
CGCTCTAC | 0.157 ± 0.026 E-score
GGGTCAAA | 0.171 ± 0.0267 E-score
ACACCTTC | 0.46 ± 0.0107 E-score
CACTATTA | 0.158 ± 0.0138 E-score
ACCCCATG | 0.226 ± 0.0299 E-score
GCGAGTAC | 0.175 ± 0.00781 E-score
AGGCGGTG | 0.2798 ± 0.00206 E-score
GGGAACAC | 0.368 ± 0.0116 E-score
GACACCTC | 0.4825 ± 0.00161 E-score
ACTACTCC | 0.163 ± 0.045 E-score
TCGGCACA | 0.217 ± 0.0118 E-score
CGGAGTGA | 0.216 ± 0.008 E-score
ACGACCCG | 0.179 ± 0.0515 E-score
GGATCAGA | 0.17 ± 0.0215 E-score
ATACGGGG | 0.171 ± 0.0145 E-score
AAGTGTCT | 0.346 ± 0.0141 E-score
ACACGCAC | 0.4052 ± 0.00394 E-score
ACGCCCCT | 0.205 ± 0.0263 E-score
GGACACAA | 0.18 ± 0.117 E-score
ACCCCGAG | 0.317 ± 0.0221 E-score
CTATACAC | 0.379 ± 0.0172 E-score

Sequence | binding signal
TGTCAAAA | 0.198 ± 0.0336 E-score
GGAGTACC | 0.218 ± 0.0355 E-score
CGTGTGCC | 0.168 ± 0.0218 E-score
AGTACCCG | 0.154 ± 0.00938 E-score
CGGGTCAA | 0.2 ± 0.04 E-score
ACTGGGAG | 0.223 ± 0.0162 E-score
CTCGATCC | 0.201 ± 0.00608 E-score
GGGTAGTA | 0.161 ± 0.0206 E-score
ACCTTGTA | 0.203 ± 0.0145 E-score
CCCCGACC | 0.15745 ± 0.000156 E-score
AGTTAAGA | 0.155 ± 0.00537 E-score
ACCCTATC | 0.17 ± 0.0179 E-score
CCCCCGGA | 0.263 ± 0.00617 E-score
GGGACACA | 0.232 ± 0.0537 E-score
AGGCGGGG | 0.159 ± 0.0183 E-score
GACACGTC | 0.381 ± 0.00585 E-score
CACACGAG | 0.238 ± 0.00672 E-score
AGTGTTAA | 0.394 ± 0.0556 E-score
ACCAAACA | 0.244 ± 0.0473 E-score
CACCCATA | 0.301 ± 0.0276 E-score
CACCGCCA | 0.291 ± 0.0119 E-score
ACACTCGC | 0.385 ± 0.0258 E-score
ACCCGGGC | 0.199 ± 0.0334 E-score
ATACCCCC | 0.364 ± 0.0151 E-score
AGCACCAG | 0.247 ± 0.0221 E-score

Sequence | binding signal
CACGCTCA | 0.155 ± 0.038 E-score
AGAGGTAT | 0.221 ± 0.0344 E-score
GGGTGTAC | 0.4828 ± 0.00134 E-score
AATCTGAC | 0.17 ± 0.00849 E-score
AGTGTTCC | 0.334 ± 0.0173 E-score
GGCACCAC | 0.215 ± 0.0174 E-score
AGGTATCG | 0.33 ± 0.00862 E-score
TATTTACA | 0.311 ± 0.0362 E-score
GGGAGTAC | 0.2586 ± 0.000728 E-score
ACTGGCAC | 0.152 ± 0.00487 E-score
CAAACACA | 0.19 ± 0.0451 E-score
TCCATGGA | 0.1596 ± 0.000424 E-score
CGATACTA | 0.157 ± 0.00168 E-score
AAACACTA | 0.298 ± 0.0405 E-score
AACCCGTG | 0.23 ± 0.00447 E-score
AAAGGTGT | 0.452 ± 0.0138 E-score
CACACGGC | 0.161 ± 0.0205 E-score
CACGTTAC | 0.179 ± 0.0457 E-score
ACACCCCC | 0.4871 ± 0.00117 E-score
ACTTGGTG | 0.2882 ± 0.00137 E-score
CACCCTCA | 0.264 ± 0.0103 E-score
ACCCTAAG | 0.1853 ± 0.00154 E-score
